This passage reports Potency results from PubChem BioAssay (Tox21).

“And” between values parts separate entries of the source, which are not always exact repeats. Equal values may be shown once. Records with an inconclusive call do not appear. Entries that show only a call come without a potency. More than one record can exist for a structure, and the calls need not agree. The source made the active and inactive calls. The call rests on the fitted dose curve; in most records, active means well fitted cell-killing curve with a large enough effect in the repeat runs; inconclusive means weak or mixed curves; inactive means flat fitted curve, though single readings scatter.
Potency means the concentration at half of the fitted maximal effect.

The test in a line: qHTS assay to identify small molecule antagonists of the estrogen related receptor (ERR) signaling pathway from Tox21 library - cell viability counter screen (AID 1224834). Further: nearly all actives have a fitted effect of over 30% in size. The settings on record: ERR reporter cells viability, CellTiter-Fluor, 17.5 h; series mostly up to 92.4 µM. An excerpt:
National Center for Advancing Translational Sciences [NCATS]
NIH Chemical Genomics Center [NCGC]
U.S. Environmental Protection Agency [EPA]
National Institutes of Environmental Health Sciences [NIEHS]
National Toxicology Program [NTP]
U.S. Food and Drug Administration [FDA]
Estrogen related receptors (ERRs), the first orphan nuclear receptors discovered, play an important role in the control of cellular energy metabolism. ERRs are required for high-energy production in response to the environmental challenges. ERR-alpha was also identified as an adverse marker for breast cancer progression; ERR-alpha-positive tumors have a poor prognosis. To screen and to identify environmental compounds that perturb the ERR signaling pathways could provide valuable information for potential therapeutic or preventive measures in the treatment of metabolic disease. To differentiate true ERR antagonists or agonist from cytotoxic substances, the assay is multiplexed with cell viability assay.
Tox21 Assay Protocol Summary:
The ERR cells were dispensed at 2,000 cells/5 ul/well in 1536-well white plates using a Multidrop dispenser. After the assay plates were incubated at a 37 C/5% CO2 incubator for 6 hours, 23 nL of compounds dissolved in DMSO, positive and negative controls or DMSO only was transferred to the assay plate by a pin tool. The plates were incubated at 37 C for 17.5 hours. 1 ul/well of CellTiter-Fluor reagent was added into the assay plates using a Flying Reagent Dispenser. After 30-minute incubation at 37 C/5% CO2, the fluorescence intensity in the plates was measured using a ViewLux plate reader.
For orientation: qHTS replaces the single test concentration by a dilution series.
For `COP(=S)(OC)Oc1ccc([N+](=O)[O-])cc1Cl`, the Potency is 48.6 µM (active).
In the case of `CC(C)N(C(=O)COc1nnc(C(F)(F)F)s1)c1ccc(F)cc1` it was “inactive”; in that of `c1ccc(C2CC2)c(OCC2=NCCN2)c1`, “inactive”; in that of `C=CC(=O)OC`, “inactive”.
For `O=[N+]([O-])C(Br)(CO)CO`, the Potency entry is “inactive”.
Turning to `O=C(NC(=O)c1c(F)cccc1F)Nc1cc(Cl)c(Oc2ncc(C(F)(F)F)cc2Cl)c(Cl)c1`, the Potency entry is “inactive”.
Turning to `CCOP(O)OCC`, the Potency entry was “inactive”.
As to `CCOP(=S)(OCC)SCSCC`, the Potency result is “inactive”.
For `CCCN(CCCl)c1c([N+](=O)[O-])cc(C(F)(F)F)cc1[N+](=O)[O-]`, the Potency entry was “inactive”.
On to `CC(C)(Cl)[N+](=O)[O-]`, for which the Potency result was “inactive”.
In the case of `C=C(C#N)CCC#N`, the Potency result is “inactive”.
Under `CC(C)(C)c1cc([N+](=O)[O-])cc([N+](=O)[O-])c1O` stands 15.3 µM (active); under `CCOC(=O)COc1cc(-c2nn(C)c(OC(F)F)c2Cl)c(F)cc1Cl`, “inactive”.
Regarding `O=[N+]([O-])c1cc(C(F)(F)F)cc([N+](=O)[O-])c1Cl`, the Potency is 34.5 µM (active).
Consider `Brc1ccccc1`, for which the Potency entry is “inactive”.
In the case of `Nc1ccc(N=Nc2ccc(-c3ccc(N=Nc4c(S(=O)(=O)O)cc5cc(S(=O)(=O)O)c(N=Nc6ccccc6)c(O)c5c4N)cc3)cc2)c(N)c1`, the Potency is 31.3 µM (active).
In the case of `O=C(NC(=O)c1c(F)cccc1F)Nc1ccc(OC(F)(F)C(F)OC(F)(F)F)c(Cl)c1` (stereo not given) it was “inactive”.
Under `CCCCC(O)(Cn1cncn1)c1ccc(Cl)cc1Cl` (stereo not given) stands 54.4 µM (active); under `N#Cc1ccc(Cl)cc1`, “inactive”.
On to `Cc1ccc(N)cc1C`, for which the Potency entry is “inactive”.
On to `Sc1ccccc1Cl`, for which the Potency result is “inactive”.
As for `C=CC(C)=O`, the Potency result is “inactive”.
With `CCCCCCCCCCOC(=O)c1ccccc1C(=O)OCCCCCCCCCC`, the Potency result was “inactive”.
In the case of `CC(C)N(CCC(C(N)=O)(c1ccccc1)c1ccccn1)C(C)C` (stereo not given) it was “inactive”.
Regarding `Cc1ccccc1CCl`, the Potency entry is “inactive”.
Regarding `Cc1ccccc1C(=O)Nc1cccc(OC(C)C)c1`, the Potency entry was “inactive”.
On to `CCCC(=O)Cl`, for which the Potency result was “inactive”.
As for `COC1=CC(=O)O[C@@H](CCc2ccccc2)C1`, the Potency result was “inactive”.
In the case of `Nc1nc(=S)[nH][nH]1`, the Potency entry is “inactive”.
Turning to `CCBr`, the Potency result is “inactive”.
In the case of `COC(=O)C(Cl)C(=O)OC`, the Potency entry is “inactive”.
Under `CCc1ccc(C(=O)NN(C(=O)c2cc(C)cc(C)c2)C(C)(C)C)cc1` stands 8.63 µM (active); under `O=[N+]([O-])c1ccc(F)c([N+](=O)[O-])c1`, 34.7 µM (active).
For the compound `O=S(=O)(Cl)c1ccccc1`, the Potency result is “inactive”.
As to `ClCc1cccc(Cl)c1`, the Potency result was “inactive”.
For `CCn1cc[n+](C)c1`, the Potency entry was “inactive and 30.9 µM (active)”.
In the case of `CCCCOC(=O)c1ccccc1C(=O)OCc1ccccc1`, the Potency entry is “inactive”.
Take `[O-][Cl+]O`: the Potency entry is “inactive”.
Consider `N#C/C(N)=C(/N)C#N`, for which the Potency result is “inactive”.
As for `Nc1nc(N)nc(N)n1`, the Potency entry was “inactive”.
